# Test results taken from PubChem BioAssay (NCATS).
# Inconclusive results are not listed. Active and inactive are the calls of the source. Unless noted, the call rests on the fitted dose curve; in most records, active means well fitted curve in the direction sought with a large enough effect; inconclusive means small, poorly fitted or top-dose-only effect, or another doubt; inactive means no such curve, though single readings can be large; an effect the other way counts as inactive or inconclusive.
# Assays:
# [1] = biological target: Nuclear receptor subfamily 1 group I member 2 (Homo sapiens) (UniProt O75469); experiment: Dual reporter qHTS for agonist of Pregnane X Receptor (hPXR) against the NCATS DSHEA and TCM libraries: Luminescence readout (AID 1920059); further: 0% is about no effect
# Nuclear receptor subfamily 1 group I member 2 (Homo sapiens), sequence (O75469 whole entry, looked up): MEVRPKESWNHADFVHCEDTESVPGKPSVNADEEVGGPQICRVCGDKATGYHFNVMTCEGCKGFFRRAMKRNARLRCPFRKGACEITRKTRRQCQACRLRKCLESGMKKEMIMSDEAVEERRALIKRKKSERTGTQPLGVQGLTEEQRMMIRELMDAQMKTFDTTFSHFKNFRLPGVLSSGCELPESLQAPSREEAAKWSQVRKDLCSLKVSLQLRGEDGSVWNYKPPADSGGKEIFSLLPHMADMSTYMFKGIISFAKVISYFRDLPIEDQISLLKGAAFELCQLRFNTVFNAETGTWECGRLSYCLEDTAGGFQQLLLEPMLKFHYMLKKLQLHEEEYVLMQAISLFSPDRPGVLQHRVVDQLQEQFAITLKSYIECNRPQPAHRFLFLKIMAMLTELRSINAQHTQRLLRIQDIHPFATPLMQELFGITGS
# Outline: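 hPXR-Luc HepG2 cells, 2000/well in 5% charcoal-stripped FBS medium, attached 5 h, then exposed 24 h at 37C to compounds. Viability by CellTiter-Fluor, then luciferase luminescence with ONE-Glo.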
# [2] = biological target: Nuclear receptor subfamily 1 group I member 2 (Homo sapiens) (UniProt O75469); experiment: Dual reporter qHTS for antagonist of Pregnane X Receptor (hPXR) against the NCATS DSHEA and TCM libraries: Luminescence Readout (AID 1920060);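 further: HepG2 cells carrying hPXR luciferase reporter stimulated with rifampicin at 2 µM; 0% is about no effect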
# Outline: (§1)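 HepG2 hPXR-Luc, 2000 cells/well, charcoal-stripped FBS medium; 5 h attach; RIF 2 uM final; 24 h 37C/5% CO2; CellTiter-Fluor 1 h, fluor 405/540; ONE-Glo 30 min RT, lum.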
# [3] = Dual reporter qHTS for antagonist of Pregnane X Receptor (hPXR) against the NCATS DSHEA and TCM libraries: Fluorescence Readout (AID 1920061); further: 0% is about no effect
# Outline: as §1
# [4] = qHTS drug screen for cell cycle checkpoint inhibitors in PARPi-resistant BRCA-mutant ovarian cancer cell lines. (AID 1963452; calls by dose curve; further: potency means the concentration at half of the fitted maximal effect); settings: PEO1/OlaR viability, CellTiter-Glo luminescence, 96 h; for Z-AUC: stronger effect = lower value
# Outline: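 PEO1, PEO4 and PEO1/OlaR ovarian cancer cells, 600 per well, exposed 96 h at 37C to a dilution series. Viability read by CellTiter-Glo luminescence, normalized to DMSO and empty wells; activity summarized as Z-AUC.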
# 3D7 = experiment: qHTS profiling for inhibitors of Plasmodium falciparum proliferation (AID 504749); further: nearly all actives have a fitted effect of over 60% in size; further: potency means the concentration at half of the fitted maximal effect;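 on activity, negative = inhibition: 0% = DMSO vehicle and full inhibition = artemisinin control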; settings: P. falciparum in erythrocytes, SYBR Green DNA, 72 h; series mostly up to 28.7 µM
# Outline: (§2)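 P. falciparum-infected erythrocytes (0.3% parasitemia, 2.5% hematocrit) incubated with compound 72 h at 37 C, 5% CO2. Parasite DNA detected by SYBR Green after lysis, overnight at room temperature; normalised to 0.29 uM artemisinin and DMSO.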
# AS120 = experiment: as above; settings: P. falciparum in erythrocytes, SYBR Green DNA, 72 h; series mostly up to 28.7 µM
# Outline: as §2
# [5] = qHTS for identification of novel therapeutic agents for treatment of microphthalmiaassociated transcription factor (MiT) renal cell carcinoma (RCC) (AID 1963991; calls by dose curve; further: potency means the concentration at half of the fitted maximal effect;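 on z-score: curves scaled with 100% = DMSO viability and 0% = empty wells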); settings: CellTiter-Glo, 48 h; for z-score: stronger effect = lower value; for Potency: active = Z-AUC below -0.8 in all three lines
# Outline: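 UOK109/UOK124/UOK145 (TFE3 fusions, three partners); 500 cells/well; MIPE v4.0, 1912 cpds, 11 conc.; 48 h, 37 C; CellTiter-Glo, 15 min RT; lum. Norm.: DMSO 100%, empty 0%.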
# [6] = qHTS profiling for inhibitors of Plasmodium falciparum proliferation (AID 504749); further: potency means the concentration at half of the fitted maximal effect;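 on activity, negative = inhibition: 0% = DMSO vehicle and full inhibition = artemisinin control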; on all read-outs here: nearly all actives have a fitted effect of over 60% in size; settings: P. falciparum in erythrocytes, SYBR Green DNA, 72 h; for activity, negative = inhibition: at 28.7 µM (top of the series)
# Outline: as §2
# AA1029 = experiment: as above; settings: P. falciparum in erythrocytes, SYBR Green DNA, 72 h; series mostly up to 28.7 µM
# Outline: as §2
# ATS189 = experiment: as above; settings: P. falciparum in erythrocytes, SYBR Green DNA, 72 h; series mostly up to 28.7 µM
# Outline: as §2
# ATS95 = experiment: as above; settings: P. falciparum in erythrocytes, SYBR Green DNA, 72 h; series mostly up to 28.7 µM
# Outline: as §2
# C2A = experiment: as above; settings: P. falciparum in erythrocytes, SYBR Green DNA, 72 h; series mostly up to 28.7 µM
# Outline: as §2
# CP185 = experiment: as above; settings: P. falciparum in erythrocytes, SYBR Green DNA, 72 h; series mostly up to 28.7 µM
# Outline: as §2
# CP191 = experiment: as above; settings: P. falciparum in erythrocytes, SYBR Green DNA, 72 h; series mostly up to 28.7 µM
# Outline: as §2
# CP192 = experiment: as above; settings: P. falciparum in erythrocytes, SYBR Green DNA, 72 h; series mostly up to 28.7 µM
# Outline: as §2
# CP194 = experiment: as above; settings: P. falciparum in erythrocytes, SYBR Green DNA, 72 h; series mostly up to 28.7 µM
# Outline: as §2
# CP201 = experiment: as above; settings: P. falciparum in erythrocytes, SYBR Green DNA, 72 h; series mostly up to 28.7 µM
# Outline: as §2
# CP203 = experiment: as above; settings: P. falciparum in erythrocytes, SYBR Green DNA, 72 h; series mostly up to 28.7 µM
# Outline: as §2
# CP211 = experiment: as above; settings: P. falciparum in erythrocytes, SYBR Green DNA, 72 h; series mostly up to 28.7 µM
# Outline: as §2
# 7G8 = experiment: as above; settings: P. falciparum in erythrocytes, SYBR Green DNA, 72 h; series mostly up to 28.7 µM
# Outline: as §2
# [7] = measured here: PEO1 parental Z-AUC
# [8] = TFE3-RCC UOK109 viability, measured here: UOK109 Z-AUC
# [9] = TFE3-RCC viability, measured here: UOK124 Z-AUC
# [10] = TFE3-RCC viability, measured here: UOK145 Z-AUC
smiles,measurement,setting,value
O=c1c(O)c(-c2ccc(O)c(O)c2)oc2cc(O)cc(O)c12,outcome,[1],inactive
same,outcome,[2],inactive
same,outcome,[3],inactive
same,Z-AUC,[4],0.194 (inactive)
same,Z-AUC,[4]; [7],0.475
same,Z-AUC,[4]; measured here: PEO4 Z-AUC,0.343
same,Potency,3D7,12.6 µM (active)
same,Potency,AS120,11.2 µM (active)
Cn1c(=O)c2c(ncn2C)n(C)c1=O,outcome,[1],inactive
same,outcome,[2],inactive
same,outcome,[3],inactive
same,Z-AUC,[4],1.16 (inactive)
same,Z-AUC,[4]; [7],1.03
same,Z-AUC,[4]; measured here: PEO4 Z-AUC,1.21
same,z-score,[5]; [8],0.696
same,z-score,[5]; [9],0.536
same,z-score,[5]; [10],0.729
same,"activity, negative = inhibition",[6]; parasite line A,6.06% (inactive)
same,"activity, negative = inhibition",[6]; parasite line B,8.5% (inactive)
same,Potency,3D7,inactive
same,Potency,AA1029,inactive
same,Potency,AS120,inactive
same,Potency,ATS189,inactive
same,Potency,ATS95,inactive
same,Potency,C2A,inactive
same,Potency,CP185,inactive
same,Potency,CP191,inactive
same,Potency,CP192,inactive
same,Potency,CP194,inactive
same,Potency,CP201,inactive
same,Potency,CP203,inactive
same,Potency,CP211,inactive
O=C(C1CCCCC1)N1CC(=O)N2CCc3ccccc3C2C1 (centres undefined),Z-AUC,[4],1.17 (inactive)
same,Z-AUC,[4]; [7],0.752
same,Z-AUC,[4]; measured here: PEO4 Z-AUC,1.07
same,z-score,[5]; [8],-4.91
same,z-score,[5]; [9],0.786
same,z-score,[5]; [10],-3.49
CC[C@@]1(O)C(=O)OCc2c1cc1n(c2=O)Cc2cc3c(CN(C)C)c(O)ccc3nc2-1,Z-AUC,[4],-0.723 (inactive)
same,Z-AUC,[4]; [7],-1.25
same,Z-AUC,[4]; measured here: PEO4 Z-AUC,-0.128
same,Potency,[5]; TFE3-RCC UOK109 viability,5.9 µM (active)
same,z-score,[5]; [8],-0.963
same,z-score,[5]; [9],-2.75
same,z-score,[5]; [10],-1.63
same,Potency,[6]; parasite line A,3.55 µM (active)
same,Potency,[6]; parasite line B,7.08 µM (active)
same,Potency,3D7,5.62 µM (active)
same,Potency,AA1029,7.08 µM (active)
same,Potency,AS120,3.55 µM (active)
same,Potency,ATS95,3.16 µM (active)
same,Potency,C2A,8.91 µM (active)
same,Potency,CP191,8.91 µM (active)
same,Potency,CP194,4.78 µM (active)
same,Potency,CP203,6.75 µM (active)
same,Potency,CP211,6.01 µM (active)
Cc1cc(C(C)(C)C)c(O)c(C)c1CC1=NCCN1,Z-AUC,[4],1.21 (inactive)
same,Z-AUC,[4]; [7],0.68
same,Z-AUC,[4]; measured here: PEO4 Z-AUC,0.695
same,z-score,[5]; [8],0.384
same,z-score,[5]; [9],0.625
same,z-score,[5]; [10],1.63
same,"activity, negative = inhibition",[6]; parasite line A,-4.77% (inactive)
same,"activity, negative = inhibition",[6]; parasite line B,-3.69% (inactive)
same,Potency,3D7,inactive
same,Potency,7G8,inactive
same,Potency,AA1029,inactive
same,Potency,AS120,inactive
same,Potency,ATS189,inactive
same,Potency,ATS95,inactive
same,Potency,C2A,inactive
same,Potency,CP185,inactive
same,Potency,CP191,inactive
same,Potency,CP192,inactive
same,Potency,CP194,inactive
same,Potency,CP201,inactive
same,Potency,CP203,inactive
same,Potency,CP211,inactive
COc1ccc2c(c1)c(CC(=O)O)c(C)n2C(=O)c1ccc(Cl)cc1,Z-AUC,[4],0.8 (inactive)
same,Z-AUC,[4]; [7],0.391
same,Z-AUC,[4]; measured here: PEO4 Z-AUC,0.536
O=C1c2c(O)ccc(O)c2C(=O)c2c(NCCNCCO)ccc(NCCNCCO)c21,Potency,[4],0.195 µM (active)
same,Z-AUC,[4]; [7],-2.48
same,Z-AUC,[4]; measured here: PEO4 Z-AUC,-2.26
same,Potency,[5]; TFE3-RCC UOK109 viability,1.05 µM (active)
same,z-score,[5]; [8],-2.02
same,z-score,[5]; [9],-1.52
same,z-score,[5]; [10],-2.08
same,Potency,[6]; parasite line A,3.16 µM (active)
same,Potency,[6]; parasite line B,3.16 µM (active)
same,Potency,3D7,2 µM (active)
same,Potency,7G8,1.26 µM (active)
same,Potency,AA1029,2.51 µM (active)
same,Potency,AS120,2.24 µM (active)
same,Potency,ATS189,2.82 µM (active)
same,Potency,ATS95,2.24 µM (active)
same,Potency,C2A,3.16 µM (active)
same,Potency,CP185,3.16 µM (active)
same,Potency,CP191,3.55 µM (active)
same,Potency,CP194,6.42 µM (active)
same,Potency,CP201,6.42 µM (active)
same,Potency,CP211,6.42 µM (active)
CN1C2CCC1CC(OC(=O)C(CO)c1ccccc1)C2 (centres undefined),Z-AUC,[4],0.435 (inactive)
same,Z-AUC,[4]; [7],0.73
same,Z-AUC,[4]; measured here: PEO4 Z-AUC,-0.0914
same,z-score,[5]; [8],0.361
same,z-score,[5]; [9],0.456
same,z-score,[5]; [10],0.45
NC(CO)C(=O)NNCc1ccc(O)c(O)c1O (centres undefined),Z-AUC,[4],-0.229 (inactive)
same,Z-AUC,[4]; [7],-0.392
same,Z-AUC,[4]; measured here: PEO4 Z-AUC,-0.375
same,z-score,[5]; [8],0.539
same,z-score,[5]; [9],-0.122
same,z-score,[5]; [10],0.506
